For the assay, the system named is primary human hepatic stellate cells (donor 1). The experiment in a line: scaled lipid accumulation score (0 = DMSO-like, 1 = nortriptyline-like); higher = stronger HSC inactivation (lipid re-accumulation), active = hit call of the paper. Conditions: 48 h.
Where [1] appears, read: library stock concentration: 10 mM.
Setting [2] is: library stock concentration: 80 uM.
Setting [3] is: library stock concentration: 400 uM.
Where [4] appears, read: library stock concentration: 2 mM.
The mark [5] stands for this setting: library stock concentration: 1 mM.
The mark [6] stands for this setting: library stock concentration: 3.33 mM.

Structures are written as SMILES. Several values for one entry are separate records, joined by “and”; a condition that tells them apart may be missing. Equal values may be shown once. Where a name gives a salt, the structure may show the parent alone. Among all 5,800 compounds or so, about 620 (11%) showed activity.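 Rule for the calls: active = score above a cut-off or among the top three wells of a plate; in these data no inactive exceeds 0.85.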 For the sample, actives were picked, then their nearest neighbours and some compounds at random.

These results are taken from the supplement of paper PMC9135407.

Turning to `N=C(N)S/C=C\C(=O)O` [ZAPA sulphate], the “scaled lipid accumulation score” value under setting [1] is 0.011 (inactive). In the case of `CC(O)C(=O)O.N` (stereo unspecified), the “scaled lipid accumulation score” value under setting [1] was ≤ 0 (inactive).

Turning to `CC(C)S(=O)(=O)Nc1ccc(F)c(C(=O)c2c[nH]c3ncc(-c4cccnc4)cc23)c1F`, the “scaled lipid accumulation score” value under setting [2] is ≤ 0 (inactive), the “scaled lipid accumulation score” value under setting [3] was ≤ 0 (inactive), the “scaled lipid accumulation score” value under setting [4] is ≤ 0 (inactive) and the “scaled lipid accumulation score” value under setting [1] is 0.059 (inactive). As to `CC(C)(CCCCCCCCCCC(C)(C)CC(=O)O)CC(=O)O`, the “scaled lipid accumulation score” value under setting [5] was 0.013 (inactive). For `CCCCC/C=C\C/C=C\C/C=C\C/C=C\CCCC(=O)OCC` [Arachidonic Acid ethyl ester], the “scaled lipid accumulation score” value under setting [5] was ≤ 0 (inactive).

As for `CC(C)=CCC/C(C)=C/CC/C(C)=C/CSc1ccccc1C(N)=O` [Farnesyl Thiosalicylic Acid Amide], the “scaled lipid accumulation score” value under setting [5] was ≤ 0 (inactive).

As to `CCCCCCCCCCCCCCCC(=O)OC[C@H](COP(=O)([O-])OCC[N+](C)(C)C)OC(=O)CCCCCCCC(=O)/C=C/C(=O)O`, under setting [5], the “scaled lipid accumulation score” value was 0.026 (inactive). `Nc1nc2c(nc(Br)n2[C@@H]2O[C@@H]3COP(=O)(O)O[C@H]3[C@H]2O)c(=O)[nH]1` [8-Bromo-cGMP, sodium salt]: the “scaled lipid accumulation score” value under setting [1] is 0.026 (inactive).

Regarding `CCCCC/C=C\C[C@@H](O)/C=C/C=C/C=C\[C@@H](O)CCCC(=O)O` [Leukotriene B4], the “scaled lipid accumulation score” value (library stock concentration: 100 uM) was ≤ -0.021 (inactive).

For the compound `NC(CCCP(=O)(O)O)C(=O)O` (stereo unspecified), under setting [1], the “scaled lipid accumulation score” value is 0.024 (inactive). For the compound `NC(CCCP(=O)(O)O)C(=O)O` (stereo not drawn) [D(-)-2-Amino-5-phosphonopentanoic acid], under setting [1], the “scaled lipid accumulation score” value is 0.148 (inactive). As to `CCCCCCCCc1ccc(CCC(N)(CO)CO)cc1.Cl` [Fingolimod (FTY720) HCl], under setting [6], the “scaled lipid accumulation score” value was 1.17 (active). For the compound `CCCCCCCCc1ccc(-c2ccc(C(=O)O)cc2)cc1`, under setting [1], the “scaled lipid accumulation score” value was ≤ 0 (inactive) and 0.032 (inactive). Take `CCCCCCCCc1ccc(CCC(N)(CO)CO)cc1`: the “scaled lipid accumulation score” value under setting [5] was 0.527 (inactive). Regarding `CCCCCCCCc1ccc(CCC(N)(CO)CO)cc1` [Fingolimod (FTY720) HCl], the “scaled lipid accumulation score” value under setting [1] was 0.376 (inactive). As for `CC1(C)CCC(C)(C)c2cc(C3(c4ccc(C(=O)O)cc4)OCCO3)ccc21`, under setting [1], the “scaled lipid accumulation score” value is ≤ -0.001 (inactive). With `COCCCC/C(=N\OCCN)c1ccc(C(F)(F)F)cc1` [Fluvoxamine maleate], the “scaled lipid accumulation score” value is 0.592 (inactive). In addition, under setting [6], the “scaled lipid accumulation score” value is 0.347 (inactive). For the same compound, the “scaled lipid accumulation score” value under setting [1] is 0.81 (inactive) and 0.545 (inactive).

On to `COCCCC/C(=N\OCCN)c1ccc(C(F)(F)F)cc1` [Fluvoxamine], for which the “scaled lipid accumulation score” value under setting [1] was 0.69 (inactive).

Consider `COCCCC/C(=N\OCCN)c1ccc(C(F)(F)F)cc1.O=C(O)/C=C\C(=O)O` [Fluvoxamine maleate], for which the “scaled lipid accumulation score” value under setting [1] is 1.13 (active). For `COCCCCCCCCCCCC(=O)O` [12-Methoxydodecanoic acid], under setting [5], the “scaled lipid accumulation score” value is ≤ -0.021 (inactive).

In the case of `CCCCC[C@H](O)/C=C/[C@@H]1[C@@H](C/C=C\CCCC(=O)O)[C@H](O)C[C@H]1O` [Prostaglandin F2.beta.], the “scaled lipid accumulation score” value under setting [5] was ≤ 0 (inactive). On to `CCCCC[C@H](O)/C=C/[C@@H]1[C@@H](C/C=C\CCCC(=O)O)[C@H](O)C[C@H]1O` [9b,11a-Prostaglandin F2], for which, under setting [5], the “scaled lipid accumulation score” value is ≤ -0.021 (inactive). On the same count and under the same terms, the figure for `CCCCC[C@H](O)/C=C/[C@@H]1[C@@H](C/C=C\CCCC(=O)O)[C@H](O)C[C@H]1O` [Prostaglandin F2.beta. (tromethamine salt)] is ≤ 0 (inactive). Regarding `CSc1ccc2c(c1)C(N1CCN(C)CC1)Cc1ccccc1S2` (stereo unspecified) [Methiothepin mesylate], under setting [1], the “scaled lipid accumulation score” value was 0.774 (inactive). On to `CSc1ccc2c(c1)C(N1CCN(C)CC1)Cc1ccccc1S2.O=C(O)/C=C\C(=O)O` (stereo unspecified) [Methiothepin maleate], for which the “scaled lipid accumulation score” value under setting [1] was 1.41 (active). Take `CSc1ccc2c(c1)C(N1CCN(C)CC1)Cc1ccccc1S2` (stereo unspecified) [Methiothepin maleate]: the “scaled lipid accumulation score” value was 0.829 (inactive).

In the case of `CCCCCC(O)C=CC1C(O)CC(=O)C1CC=CCCCC(=O)O` (stereo unspecified) [8-iso Prostaglandin E2], the “scaled lipid accumulation score” value under setting [5] was ≤ 0 (inactive). For `CO[C@H]1C[C@H](O[C@H]2[C@H](C)O[C@@H](O[C@@H]3/C(C)=C/C[C@@H]4C[C@@H](C[C@]5(C=C[C@H](C)[C@@H](C6CCCCC6)O5)O4)OC(=O)[C@@H]4C=C(C)[C@@H](O)[C@H]5OC/C(=C\C=C\[C@@H]3C)[C@]54O)C[C@@H]2OC)O[C@@H](C)[C@@H]1O`, the “scaled lipid accumulation score” value under setting [1] is 0.081 (inactive). As for `CCCCC[C@H](O)CC[C@H]1[C@H](O)CC(=O)[C@@H]1CCCCCCC(=O)O` [13,14-Dihydro-PGE1], under setting [5], the “scaled lipid accumulation score” value was ≤ -0.021 (inactive). Take `Cc1cn(-c2cc(NC(=O)c3ccc(C)c(Nc4nccc(-c5cccnc5)n4)c3)cc(C(F)(F)F)c2)cn1` [Nilotinib (AMN-107)]: the “scaled lipid accumulation score” value reads like this: under setting [6], 0.438 (inactive); under setting [1], 0.668 (inactive). Take `Cc1cn(-c2cc(NC(=O)c3ccc(C)c(Nc4nccc(-c5cccnc5)n4)c3)cc(C(F)(F)F)c2)cn1` [Nilotinib (AMN107, Tasigna) (0.4 mM)]: under setting [3], the “scaled lipid accumulation score” value is 0.053 (inactive). On to `Cc1cn(-c2cc(NC(=O)c3ccc(C)c(Nc4nccc(-c5cccnc5)n4)c3)cc(C(F)(F)F)c2)cn1` [Nilotinib (AMN107, Tasigna) (2 mM)], for which the “scaled lipid accumulation score” value under setting [4] is ≤ -0.005 (inactive). For `Cc1cn(-c2cc(NC(=O)c3ccc(C)c(Nc4nccc(-c5cccnc5)n4)c3)cc(C(F)(F)F)c2)cn1` [Nilotinib (AMN107, Tasigna) (10 mM)], the “scaled lipid accumulation score” value under setting [1] was 0.552 (inactive).

As for `CNc1nccc(-c2cccnc2Oc2cc(C(=O)Nc3cccc(C(F)(F)F)c3)ccc2C)n1` [listing 1 of 2 here], the “scaled lipid accumulation score” value under setting [3] is ≤ -0.005 (inactive) and the “scaled lipid accumulation score” value under setting [4] was ≤ -0.005 (inactive). Regarding `CNc1nccc(-c2cccnc2Oc2cc(C(=O)Nc3cccc(C(F)(F)F)c3)ccc2C)n1` [listing 2 of 2 here], the “scaled lipid accumulation score” value under setting [1] is 1.13 (active). `Cc1cn(-c2cc(NC(=O)c3ccc(C)c(Nc4nccc(-c5cccnc5)n4)c3)cc(C(F)(F)F)c2)cn1`: the “scaled lipid accumulation score” value by setting is: under setting [2], ≤ -0.009 (inactive); under setting [3], 0.035 (inactive); under setting [4], ≤ -0.009 (inactive); under setting [1], ≤ -0.008 (inactive).

`O=C(O)CCCCC1CCSS1` (racemic) [DL-.alpha.-Lipoic Acid]: the “scaled lipid accumulation score” value under setting [5] is ≤ 0 (inactive). Consider `C[C@H]1C[C@H]2[C@@H]3CCC4=CC(=O)C=C[C@]4(C)[C@@]3(F)[C@@H](O)C[C@]2(C)[C@@]1(O)C(=O)COP(=O)(O)O`, for which, under setting [1], the “scaled lipid accumulation score” value is ≤ 0 (inactive). On to `CC[C@@H]1C(=O)N(C)c2cnc(Nc3ccc(C(=O)NC4CCN(C)CC4)cc3OC)nc2N1C1CCCC1` [listing 1 of 2 here], for which the “scaled lipid accumulation score” value under setting [3] is 1.02 (active). With `COc1cc(C(=O)NC2CCN(C)CC2)ccc1Nc1ncc2c(n1)N(C1CCCC1)CC(F)(F)C(=O)N2C`, the “scaled lipid accumulation score” value was 0.271 (inactive) under setting [6] and 0.722 (inactive) under setting [1].

Regarding `COc1cc(C(=O)NC2CCN(C)CC2)ccc1Nc1ncc2c(n1)N(C1CCCC1)CCC(=O)N2C(C)C` [listing 1 of 2 here], the “scaled lipid accumulation score” value under setting [1] is 0.868 (active). As for `CC[C@@H]1C(=O)N(C)c2cnc(Nc3ccc(C(=O)NC4CCN(C)CC4)cc3OC)nc2N1C1CCCC1` [listing 2 of 2 here], the “scaled lipid accumulation score” value under setting [2] was 0.007 (inactive); the “scaled lipid accumulation score” value under setting [3] is 0.527 (inactive); the “scaled lipid accumulation score” value under setting [4] was 0.722 (inactive) and 0.628 (inactive); the “scaled lipid accumulation score” value under setting [6] is 0.569 (inactive); the “scaled lipid accumulation score” value under setting [1] was 0.749 (inactive) and 0.538 (inactive) and 0.259 (inactive). With `COc1cc(C(=O)NC2CCN(C)CC2)ccc1Nc1ncc2c(n1)N(C1CCCC1)CCC(=O)N2C(C)C` [listing 2 of 2 here], the “scaled lipid accumulation score” value is, setting by setting: under setting [2], ≤ 0 (inactive); under setting [3], ≤ 0 (inactive); under setting [4], 0.132 (inactive). With `CC[C@@H]1C(=O)N(C)c2cnc(Nc3ccc(C(=O)N[C@H]4CC[C@H](N5CCN(CC6CC6)CC5)CC4)cc3OC)nc2N1C(C)C` [Volasertib (BI 6727)], the “scaled lipid accumulation score” value is, setting by setting: under setting [6], 0.97 (active); under setting [1], 0.916 (active). With `COc1cc(C(=O)NC2CCN(C)CC2)ccc1Nc1ncc2c(n1)N(C1CCCC1)C(C)CC(=O)N2C` (stereo unspecified), the “scaled lipid accumulation score” value is ≤ 0 (inactive) under setting [2], ≤ 0 (inactive) under setting [3], 0.177 (inactive) under setting [4] and 0.428 (inactive) under setting [1].

As for `CCOc1cc(N2CCC(O)CC2)ccc1Nc1ncc2c(n1)N(C)c1ccccc1C(=O)N2C`, the “scaled lipid accumulation score” value under setting [2] was ≤ -0.009 (inactive); the “scaled lipid accumulation score” value under setting [3] is 0.026 (inactive); the “scaled lipid accumulation score” value under setting [4] was ≤ -0.009 (inactive); the “scaled lipid accumulation score” value under setting [6] was ≤ -0.009 (inactive); the “scaled lipid accumulation score” value under setting [1] is 0.473 (inactive) and 0.012 (inactive).

In the case of `CC[C@@H]1C(=O)N(C)c2cnc(Nc3ccc(C(=O)N[C@H]4CC[C@H](N5CCN(CC6CC6)CC5)CC4)cc3OC)nc2N1C(C)C` [Volasertib] [listing 1 of 2 here], the “scaled lipid accumulation score” value was 0.154 (inactive) under setting [2], 0.358 (inactive) under setting [3] and 0.451 (inactive) under setting [4]. In the case of `CC(C)CCN1c2nc(Nc3cc(F)c(O)c(F)c3)ncc2N(C)C(=O)C1C` (stereo unspecified), the “scaled lipid accumulation score” value reads like this: under setting [2], ≤ -0.001 (inactive); under setting [3], ≤ -0.001 (inactive) and ≤ -0.005 (inactive); under setting [4], ≤ -0.001 (inactive) and 0.123 (inactive); under setting [6], ≤ 0 (inactive); under setting [1], ≤ 0 (inactive) and ≤ -0.001 (inactive) and 0.36 (inactive). Consider `CC[C@@H]1C(=O)N(C)c2cnc(Nc3ccc(C(=O)N[C@H]4CC[C@H](N5CCN(CC6CC6)CC5)CC4)cc3OC)nc2N1C(C)C` [Volasertib] [listing 2 of 2 here], for which the “scaled lipid accumulation score” value under setting [1] is 1.17 (active).

As for `CC(=O)Nc1cccc(-n2c(=O)n(C3CC3)c(=O)c3c(Nc4ccc(I)cc4F)n(C)c(=O)c(C)c32)c1`, the “scaled lipid accumulation score” value by setting is: under setting [2], ≤ -0.009 (inactive); under setting [3], ≤ -0.003 (inactive); under setting [4], 0.049 (inactive); under setting [6], ≤ 0 (inactive); under setting [1], ≤ 0 (inactive) and 0.058 (inactive). Regarding `O=C(N/N=C/c1ccc(O)c(O)c1)c1cc2ccccc2cc1O` [Dynasore], the “scaled lipid accumulation score” value is, setting by setting: under setting [6], ≤ -0.009 (inactive); under setting [1], 0.182 (inactive). `CN=C(N)NCCC[C@H](N)C(=O)O` [L-Ornithine, N5-[imino(methylamino)methyl]-[CAS]]: the “scaled lipid accumulation score” value under setting [1] is ≤ 0 (inactive). As to `O=C(O[C@H]1[C@H](Oc2ccccc2COC(=O)C2(O)C=CCCC2=O)O[C@H](CO)[C@@H](O)[C@@H]1O)c1ccccc1` (stereo partly specified), the “scaled lipid accumulation score” value under setting [1] is ≤ 0 (inactive). In the case of `COc1cccc(OC)c1OCCNCC1COc2ccccc2O1` (stereo unspecified) [WB-4101 hydrochloride], the “scaled lipid accumulation score” value under setting [1] is 0.182 (inactive). On to `COc1cccc(OC)c1OCCNCC1COc2ccccc2O1` (stereo unspecified) [WB 4101 hydrochloride], for which the “scaled lipid accumulation score” value under setting [1] was 0.337 (inactive).
